Results reported in publication PMC12864922, “TDP-43 directly inhibits mRNA accumulation in neurites through modulation of mRNA stability”.
Over roughly 9,900 sequences, “r (bound/input frequency ratio)” has its median near 0.7; the highest 2% begin near 6.5. This excerpt belongs to a sample that is enriched for the highest values.

B1: ENSMUSG00000029028.57|Lrrc47 (ssRNA)
RNA: GGGAGUUCUACAGUCCGACGAUCGCUUCGAUAUCCGCAUGCUAGUAGAUCUUUGUAGGUGUAGGUAUGCUGUAGGUAUCUGGGUGUGGGUAUGCUGUAGAUGUCUGUGUAGGUGUGGAUAUGCUGUAGGUAUCUGGGUGUGCUGUAGGUGUCUGUGUGGGUGUGGGUGUGCUGUGGGUGUCUGUGUGGGUGUGCUGUAGGUGUCUGUAGGUGUGGGUAUGCUGCAGGUGUGGGUGUGCUGUAGAUCUCUAUAGGUGUGGGUGUGCUGUAGGGGUCUGUGUGGGUAUAGGUGUGGGUGUGCUGUCUCUUGCGGUCGCACUAGUGUGGAAUUCUCGGGUGUCAAGG
B2: ENSMUSG00000061578.309|Ksr2 (ssRNA)
RNA: GGGAGUUCUACAGUCCGACGAUCGCUUCGAUAUCCGCAUGCUAAAGUAAGAGAGGAGAGAGCCAGGGAGGGCUGAAGCUCUGGGACCCUGAAGUGUCCCCCGGGAACUGGGACUCACUCAUCUUCUCCUGUUUGUAGCUCAAUGACCCAGUGGGUCACAGUUCUAGGCGCUCCAAGGAAGCCAGGGGAGGGGGACUCCUCAGGAAGGAGUGACCAGUCACCUGCCUCCCAGGGUUCUGCCUUGCCCUUAAGCUAGGGUCCUUCAAGCAUCCACAGACUUAGAGUGUGGUGGUAACAUGCUUGUCUCUUGCGGUCGCACUAGUGUGGAAUUCUCGGGUGUCAAGG
B3: ENSMUSG00000032194.287|Kank2 (ssRNA)
RNA: GGGAGUUCUACAGUCCGACGAUCGCUUCGAUAUCCGCAUGCUAGUGGACGGAUGAGUGUGGGGUGGGUGGAUGGAUAAAUGAGCAAUGGAUGAGAAACUGGGUUGGCUGGUGGGUAGAUGUCAUGAUGGAGUCUUUGCACGUGUAUGAAACAGAAAACCAAACUUCAGGACAGACAGCUGCUGGUGUCUCUGGAUGCUCACAGCCUAGGGCACAUUUGAAAGGUCGUGCUCUGAGCUGAGCCCUGAGUUCCAGCCUUGUAGCCAGCAAGGGAGUUUAUUUAAGGUUCUGGAAGCAUCAGCUAUCUCUUGCGGUCGCACUAGUGUGGAAUUCUCGGGUGUCAAGG
B4: ENSMUSG00000032194.230|Kank2 (ssRNA)
RNA: GGGAGUUCUACAGUCCGACGAUCGCUUCGAUAUCCGCAUGCUACUCCCUGUCGUAUCCAGAUCACAGCUGAACCCACUGGGCCUUGGCGCCAAACCUCAGCAGGGCAGCAUUGAGACUCAUGGACUAAAGGAAAGUGUUCACUCUUCUAGACAAGUGGGUCUCUUGGUUUGAUGGAGUCUUACUCCGCUUGAGUUUUGUAGAAGGGGUUUGUCUAAGGCAUAGAGGCUUGGUUGGCAUAAGAAAAUAAGAUGGACAGAUGGAUGGGUGGAUGGAUGGAUGGCUGAUUGAGUGGGUGGGUGGGUCUCUUGCGGUCGCACUAGUGUGGAAUUCUCGGGUGUCAAGG
B5: ENSMUSG00000028439.219|Fam219a (ssRNA)
RNA: GGGAGUUCUACAGUCCGACGAUCGCUUCGAUAUCCGCAUGCUAGCAUUCUCCCUGAGCUCCUAAGCAAUUCCCAGGCUUCUCUAGGGCUUCAGUUCUCACAACUGGAAAAUAAAGAGUAGCUGACAUCACCGACAGAGUCUUUUCAUACCAGAAGGAAUUUCUUCACAGGAGUUUCUGCAAAAGACUAUGACAUCUGUGUGUCUGUGGUCUCACGAGGUACCUGGAGGUGUAUGUGCACGGACAUGGGAAGUACGUGAAGAUUUAUUUCGGGAAAAGUGGUGUGUGUGUAGCUGUACUGGGUGCUCUUGCGGUCGCACUAGUGUGGAAUUCUCGGGUGUCAAGG
B6: ENSMUSG00000032194.228|Kank2 (ssRNA)
RNA: GGGAGUUCUACAGUCCGACGAUCGCUUCGAUAUCCGCAUGCUAGUCCUCUCAAGUCUCCCUGUCGUAUCCAGAUCACAGCUGAACCCACUGGGCCUUGGCGCCAAACCUCAGCAGGGCAGCAUUGAGACUCAUGGACUAAAGGAAAGUGUUCACUCUUCUAGACAAGUGGGUCUCUUGGUUUGAUGGAGUCUUACUCCGCUUGAGUUUUGUAGAAGGGGUUUGUCUAAGGCAUAGAGGCUUGGUUGGCAUAAGAAAAUAAGAUGGACAGAUGGAUGGGUGGAUGGAUGGAUGGCUGAUUGAGUCUCUUGCGGUCGCACUAGUGUGGAAUUCUCGGGUGUCAAGG
B7: ENSMUSG00000028439.220|Fam219a (ssRNA)
RNA: GGGAGUUCUACAGUCCGACGAUCGCUUCGAUAUCCGCAUGCUAUCCCUGAGCUCCUAAGCAAUUCCCAGGCUUCUCUAGGGCUUCAGUUCUCACAACUGGAAAAUAAAGAGUAGCUGACAUCACCGACAGAGUCUUUUCAUACCAGAAGGAAUUUCUUCACAGGAGUUUCUGCAAAAGACUAUGACAUCUGUGUGUCUGUGGUCUCACGAGGUACCUGGAGGUGUAUGUGCACGGACAUGGGAAGUACGUGAAGAUUUAUUUCGGGAAAAGUGGUGUGUGUGUAGCUGUACUGGGUGUCAUGUCUCUUGCGGUCGCACUAGUGUGGAAUUCUCGGGUGUCAAGG
B8: ENSMUSG00000032194.282|Kank2 (ssRNA)
RNA: GGGAGUUCUACAGUCCGACGAUCGCUUCGAUAUCCGCAUGCUAGGAUGGAUGGACAGGUGGGUGGAUGGAUGGGUGGACGGAUGAGUGUGGGGUGGGUGGAUGGAUAAAUGAGCAAUGGAUGAGAAACUGGGUUGGCUGGUGGGUAGAUGUCAUGAUGGAGUCUUUGCACGUGUAUGAAACAGAAAACCAAACUUCAGGACAGACAGCUGCUGGUGUCUCUGGAUGCUCACAGCCUAGGGCACAUUUGAAAGGUCGUGCUCUGAGCUGAGCCCUGAGUUCCAGCCUUGUAGCCAGCAAGGGAGCUCUUGCGGUCGCACUAGUGUGGAAUUCUCGGGUGUCAAGG
B9: ENSMUSG00000032194.283|Kank2 (ssRNA)
RNA: GGGAGUUCUACAGUCCGACGAUCGCUUCGAUAUCCGCAUGCUAAUGGACAGGUGGGUGGAUGGAUGGGUGGACGGAUGAGUGUGGGGUGGGUGGAUGGAUAAAUGAGCAAUGGAUGAGAAACUGGGUUGGCUGGUGGGUAGAUGUCAUGAUGGAGUCUUUGCACGUGUAUGAAACAGAAAACCAAACUUCAGGACAGACAGCUGCUGGUGUCUCUGGAUGCUCACAGCCUAGGGCACAUUUGAAAGGUCGUGCUCUGAGCUGAGCCCUGAGUUCCAGCCUUGUAGCCAGCAAGGGAGUUUAUUCUCUUGCGGUCGCACUAGUGUGGAAUUCUCGGGUGUCAAGG
B10: ENSMUSG00000032194.281|Kank2 (ssRNA)
RNA: GGGAGUUCUACAGUCCGACGAUCGCUUCGAUAUCCGCAUGCUAAUGAAUGGAUGGAUGGACAGGUGGGUGGAUGGAUGGGUGGACGGAUGAGUGUGGGGUGGGUGGAUGGAUAAAUGAGCAAUGGAUGAGAAACUGGGUUGGCUGGUGGGUAGAUGUCAUGAUGGAGUCUUUGCACGUGUAUGAAACAGAAAACCAAACUUCAGGACAGACAGCUGCUGGUGUCUCUGGAUGCUCACAGCCUAGGGCACAUUUGAAAGGUCGUGCUCUGAGCUGAGCCCUGAGUUCCAGCCUUGUAGCCAGCACUCUUGCGGUCGCACUAGUGUGGAAUUCUCGGGUGUCAAGG
B11: ENSMUSG00000032194.288|Kank2 (ssRNA)
RNA: GGGAGUUCUACAGUCCGACGAUCGCUUCGAUAUCCGCAUGCUAGGAUGAGUGUGGGGUGGGUGGAUGGAUAAAUGAGCAAUGGAUGAGAAACUGGGUUGGCUGGUGGGUAGAUGUCAUGAUGGAGUCUUUGCACGUGUAUGAAACAGAAAACCAAACUUCAGGACAGACAGCUGCUGGUGUCUCUGGAUGCUCACAGCCUAGGGCACAUUUGAAAGGUCGUGCUCUGAGCUGAGCCCUGAGUUCCAGCCUUGUAGCCAGCAAGGGAGUUUAUUUAAGGUUCUGGAAGCAUCAGCUAUGACCCACUCUUGCGGUCGCACUAGUGUGGAAUUCUCGGGUGUCAAGG
B12: ENSMUSG00000028439.221|Fam219a (ssRNA)
RNA: GGGAGUUCUACAGUCCGACGAUCGCUUCGAUAUCCGCAUGCUAAGCUCCUAAGCAAUUCCCAGGCUUCUCUAGGGCUUCAGUUCUCACAACUGGAAAAUAAAGAGUAGCUGACAUCACCGACAGAGUCUUUUCAUACCAGAAGGAAUUUCUUCACAGGAGUUUCUGCAAAAGACUAUGACAUCUGUGUGUCUGUGGUCUCACGAGGUACCUGGAGGUGUAUGUGCACGGACAUGGGAAGUACGUGAAGAUUUAUUUCGGGAAAAGUGGUGUGUGUGUAGCUGUACUGGGUGUCAUGUAUGCUGCUCUUGCGGUCGCACUAGUGUGGAAUUCUCGGGUGUCAAGG
B13: ENSMUSG00000032194.229|Kank2 (ssRNA)
RNA: GGGAGUUCUACAGUCCGACGAUCGCUUCGAUAUCCGCAUGCUAUCAAGUCUCCCUGUCGUAUCCAGAUCACAGCUGAACCCACUGGGCCUUGGCGCCAAACCUCAGCAGGGCAGCAUUGAGACUCAUGGACUAAAGGAAAGUGUUCACUCUUCUAGACAAGUGGGUCUCUUGGUUUGAUGGAGUCUUACUCCGCUUGAGUUUUGUAGAAGGGGUUUGUCUAAGGCAUAGAGGCUUGGUUGGCAUAAGAAAAUAAGAUGGACAGAUGGAUGGGUGGAUGGAUGGAUGGCUGAUUGAGUGGGUGGCUCUUGCGGUCGCACUAGUGUGGAAUUCUCGGGUGUCAAGG
B14: ENSMUSG00000032194.289|Kank2 (ssRNA)
RNA: GGGAGUUCUACAGUCCGACGAUCGCUUCGAUAUCCGCAUGCUAGUGUGGGGUGGGUGGAUGGAUAAAUGAGCAAUGGAUGAGAAACUGGGUUGGCUGGUGGGUAGAUGUCAUGAUGGAGUCUUUGCACGUGUAUGAAACAGAAAACCAAACUUCAGGACAGACAGCUGCUGGUGUCUCUGGAUGCUCACAGCCUAGGGCACAUUUGAAAGGUCGUGCUCUGAGCUGAGCCCUGAGUUCCAGCCUUGUAGCCAGCAAGGGAGUUUAUUUAAGGUUCUGGAAGCAUCAGCUAUGACCCAAAGCACCUCUUGCGGUCGCACUAGUGUGGAAUUCUCGGGUGUCAAGG

Biological target: TDP-43 (Homo sapiens, UniProt Q13148 1-414)
Sequence (Q13148 whole entry): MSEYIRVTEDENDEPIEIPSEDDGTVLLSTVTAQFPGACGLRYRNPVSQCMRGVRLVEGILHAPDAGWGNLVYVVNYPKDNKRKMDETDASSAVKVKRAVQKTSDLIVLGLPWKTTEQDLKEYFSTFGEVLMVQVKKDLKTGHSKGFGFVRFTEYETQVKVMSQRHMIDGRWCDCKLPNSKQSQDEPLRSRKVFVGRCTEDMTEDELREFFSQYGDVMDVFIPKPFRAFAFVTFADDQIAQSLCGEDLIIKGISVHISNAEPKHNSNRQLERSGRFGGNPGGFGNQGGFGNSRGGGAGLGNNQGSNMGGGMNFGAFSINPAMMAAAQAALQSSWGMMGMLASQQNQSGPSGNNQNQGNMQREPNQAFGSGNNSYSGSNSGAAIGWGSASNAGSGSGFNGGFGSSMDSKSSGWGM
Assay: RNA Bind-n-Seq with designed 260-mer pool; 25 mM Tris-HCl, 150 mM KCl, 3 mM MgCl2, BSA (printed 500 mg/mL), 20 units/mL SUPERase IN; pH not stated; 500 nM RNA pool, 1 h, 4 C; TDP-43 5, 50, 500 nM; high values mean tight binding
Details: protein: recombinant; tags: SBP (GST cleaved off with PreScission; pGEX-GST-SBP)
Procedure, shortened: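 In 25 mM Tris-HCl, 150 mM KCl, 3 mM MgCl2, BSA and SUPERase IN, 500 nM of an in vitro-transcribed 260-nt 3′ UTR oligo pool was incubated for 1 h at 4 °C with SBP-tagged TDP-43 (5, 50 or 500 nM) captured on streptavidin beads. RNA remaining after washes was biotin-eluted, reverse transcribed, PCR-amplified and sequenced. Binding, R, is the bound-sample abundance of each oligo, normalized to mapped reads, divided by its abundance in input. Each duplicate used a separate, independent protein batch.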

Binder	binding signal
B1	6.24 R (bound/input frequency ratio)
B2	1.33 R (bound/input frequency ratio)
B3	5.94 R (bound/input frequency ratio)
B4	4.66 R (bound/input frequency ratio)
B5	1.85 R (bound/input frequency ratio)
B6	7.26 R (bound/input frequency ratio)
B7	6.53 R (bound/input frequency ratio)
B8	6.52 R (bound/input frequency ratio)
B9	3.66 R (bound/input frequency ratio)
B10	6.24 R (bound/input frequency ratio)
B11	6.68 R (bound/input frequency ratio)
B12	2.59 R (bound/input frequency ratio)
B13	4.54 R (bound/input frequency ratio)
B14	3.69 R (bound/input frequency ratio)
